The record followed here is article PMC8384837, “Expanding the binding specificity for RNA recognition by a PUF domain”.

Assay in all cases: yeast three-hybrid, YBZ-1, SC-Leu-His + 0.5 mM 3-AT, 4 days
Common to all, as to conditions: tags: N-Gal4 AD-HA kept; label: inside an RPR1-promoter hybrid RNA with tandem MS2 sites; ssRNA

For test [1], the target named is PUM1 PUF domain R3-YWF (Homo sapiens, UniProt Q14671 828-1176, C935Y;R936W;Q939F). The essentials:
(§1)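 The interaction score is the logarithmic change in variant frequency from input to selection. It uses log2, with a pseudocount of 1 for absent variants, and frequencies came from PCR-amplified, Illumina-sequenced repeat regions. The libraries were Pumilio-1 PUF domains randomized at the three base-contacting residues per repeat, co-expressed with matching RNA elements in strain YBZ-1 (LexA–MS2 coat fusion, HIS3 reporter). Plating lasted four days on SC-Leu (input) or SC-Leu-His + 0.5 mM 3-AT (selection).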

The target in test [2] is PUM1 PUF domain R3-SQQ (Homo sapiens, UniProt Q14671 828-1176, C935S;R936Q). In a few lines:
as §1

Test [3] addresses PUM1 PUF domain R5-RCL (Homo sapiens, UniProt Q14671 828-1176, C1007R;R1008C;Q1011L). The essentials:
as §1

The target in test [4] is PUM1 PUF domain R5-RGE (Homo sapiens, UniProt Q14671 828-1176, C1007R;R1008G;Q1011E). The essentials:
as §1

Test [5] concerns the target PUM1 PUF domain R7-QSG (Homo sapiens, UniProt Q14671 828-1176, S1079Q;N1080S;E1083G). The essentials:
as §1

Test [6] concerns the target PUM1 PUF domain R7-KPL (Homo sapiens, UniProt Q14671 828-1176, S1079K;N1080P;E1083L). The essentials: as §1
Test [7] addresses PUM1 PUF domain R8-HFN (Homo sapiens, UniProt Q14671 828-1176, N1122H;Y1123F;Q1126N). In a few lines:
as §1

For test [8], the target named is PUM1 PUF domain R2-RKC (Homo sapiens, UniProt Q14671 828-1176, N899R;Y900K;Q903C). The essentials: as §1
PUM1 PUF domain R2-RKC, sequence (Q14671 828-1176 N899R/Y900K/Q903C): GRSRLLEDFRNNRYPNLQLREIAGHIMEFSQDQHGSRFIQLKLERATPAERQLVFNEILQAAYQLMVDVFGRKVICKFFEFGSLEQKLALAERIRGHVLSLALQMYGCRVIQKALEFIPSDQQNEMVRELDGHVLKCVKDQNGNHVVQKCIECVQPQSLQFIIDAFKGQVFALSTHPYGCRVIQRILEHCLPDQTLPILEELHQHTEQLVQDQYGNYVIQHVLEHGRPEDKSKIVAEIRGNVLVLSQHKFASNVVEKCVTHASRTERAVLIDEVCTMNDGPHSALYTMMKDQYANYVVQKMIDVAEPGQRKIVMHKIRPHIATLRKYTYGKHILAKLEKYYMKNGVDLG
Test [9] concerns the target PUM1 PUF domain R1-TGR (Homo sapiens, UniProt Q14671 828-1176, S863T;R864G;Q867R). In a few lines: as §1

PUM1 PUF domain R5-RCL, sequence (Q14671 828-1176 C1007R/R1008C/Q1011L): as the sequence (Q14671 828-1176 N899R/Y900K/Q903C) above, with R72N, K73Y, C76Q, C180R, R181C, Q184L counted along it
PUM1 PUF domain R5-RGE, sequence (Q14671 828-1176 C1007R/R1008G/Q1011E): as the sequence (Q14671 828-1176 N899R/Y900K/Q903C) above, with R72N, K73Y, C76Q, C180R, R181G, Q184E counted along it
PUM1 PUF domain R1-TGR, sequence (Q14671 828-1176 S863T/R864G/Q867R): as the sequence (Q14671 828-1176 N899R/Y900K/Q903C) above, with S36T, R37G, Q40R, R72N, K73Y, C76Q counted along it
PUM1 PUF domain R7-KPL, sequence (Q14671 828-1176 S1079K/N1080P/E1083L): as the sequence (Q14671 828-1176 N899R/Y900K/Q903C) above, with R72N, K73Y, C76Q, S252K, N253P, E256L counted along it
PUM1 PUF domain R3-YWF, sequence (Q14671 828-1176 C935Y/R936W/Q939F): as the sequence (Q14671 828-1176 N899R/Y900K/Q903C) above, with R72N, K73Y, C76Q, C108Y, R109W, Q112F counted along it
PUM1 PUF domain R8-HFN, sequence (Q14671 828-1176 N1122H/Y1123F/Q1126N): as the sequence (Q14671 828-1176 N899R/Y900K/Q903C) above, with R72N, K73Y, C76Q, N295H, Y296F, Q299N counted along it
PUM1 PUF domain R7-QSG, sequence (Q14671 828-1176 S1079Q/N1080S/E1083G): as the sequence (Q14671 828-1176 N899R/Y900K/Q903C) above, with R72N, K73Y, C76Q, S252Q, N253S, E256G counted along it
PUM1 PUF domain R3-SQQ, sequence (Q14671 828-1176 C935S/R936Q): as the sequence (Q14671 828-1176 N899R/Y900K/Q903C) above, with R72N, K73Y, C76Q, C108S, R109Q counted along it

Take “GGCUAGAACUAGUGGAUCCCCCGGCGCCCGGCGGCUCGAGCCCGGGUAAGUGUAAGUAGUCUGCAUGCCGCCGGGCGCCAUGCCUGCAGGUCGACUCUAGAAAACAUG”: the binding signal in [1] is 3.54 log2 enrichment (interaction score).
Take “GGCUAGAACUAGUGGAUCCCCCGGCGCCCGGCGGCUCGAGCCCGGGUAAGUGUAAAUAGUCUGCAUGCCGCCGGGCGCCAUGCCUGCAGGUCGACUCUAGAAAACAUG”: the binding signal in test [2] was 2.27 log2 enrichment (interaction score).
On to “GGCUAGAACUAGUGGAUCCCCCGGCGCCCGGCGGCUCGAGCCCGGGUAAGUGUUAAUAGUCUGCAUGCCGCCGGGCGCCAUGCCUGCAGGUCGACUCUAGAAAACAUG”, for which the binding signal is 2.91 log2 enrichment (interaction score) in test [3] and 0.96 log2 enrichment (interaction score) in test [4].
In the case of “GGCUAGAACUAGUGGAUCCCCCGGCGCCCGGCGGCUCGAGCCCGGGUAAGUGUCAAUAGUCUGCAUGCCGCCGGGCGCCAUGCCUGCAGGUCGACUCUAGAAAACAUG”, the binding signal was 1.64 log2 enrichment (interaction score) in [3] and 2.34 log2 enrichment (interaction score) in test [4].
Take “GGCUAGAACUAGUGGAUCCCCCGGCGCCCGGCGGCUCGAGCCCGGGUAAGUUUAAAUAGUCUGCAUGCCGCCGGGCGCCAUGCCUGCAGGUCGACUCUAGAAAACAUG”: the binding signal in [5] is 2.85 log2 enrichment (interaction score).
In the case of “GGCUAGAACUAGUGGAUCCCCCGGCGCCCGGCGGCUCGAGCCCGGGUAAGUCUAAAUAGUCUGCAUGCCGCCGGGCGCCAUGCCUGCAGGUCGACUCUAGAAAACAUG”, in test [6], the binding signal was 2.86 log2 enrichment (interaction score).
Regarding “GGCUAGAACUAGUGGAUCCCCCGGCGCCCGGCGGCUCGAGCCCGGGUAAGCGUAAAUAGUCUGCAUGCCGCCGGGCGCCAUGCCUGCAGGUCGACUCUAGAAAACAUG”, in test [7], the binding signal is 3.57 log2 enrichment (interaction score).
For “GGCUAGAACUAGUGGAUCCCCCGGCGCCCGGCGGCUCGAGCCCGGGUAAGUGUAAAGAGUCUGCAUGCCGCCGGGCGCCAUGCCUGCAGGUCGACUCUAGAAAACAUG”, the binding signal in test [8] was 5.3 log2 enrichment (interaction score).
Turning to “GGCUAGAACUAGUGGAUCCCCCGGCGCCCGGCGGCUCGAGCCCGGGUAAGUGUAAAUCGUCUGCAUGCCGCCGGGCGCCAUGCCUGCAGGUCGACUCUAGAAAACAUG”, in test [9], the binding signal was 2.65 log2 enrichment (interaction score).
Take “GGCUAGAACUAGUGGAUCCCCCGGCGCCCGGCGGCUCGAGCCCGGGUAAGUGUAAAUUGUCUGCAUGCCGCCGGGCGCCAUGCCUGCAGGUCGACUCUAGAAAACAUG”: the binding signal in [9] is 0.64 log2 enrichment (interaction score).
